Data as given in PubChem BioAssay (NCI).
About 83,000 compounds went through this panel and 20% of them were active in at least one assay; those are over-represented in the sample as a whole.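 Testing used 96-well plates and a 48-hour single-concentration exposure. Example: -40 means 40% of the starting cells died.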 Calls of active or inactive are those of the source. Rule for the calls: active = growth percent below 10; inactive = the rest.

Legend:
Assay in all cases: NCI-60 one-dose screen, 48 h (100 = growth as untreated, 0 = no growth, -100 = all killed)
Conditions in all cases: 10 µM unless noted
[1] = test system: SN12C renal
[2] = test system: UO-31 renal
[3] = test system: TK-10 renal
[4] = test system: ACHN renal
[5] = test system: CAKI-1 renal
[6] = test system: A498 renal
[7] = test system: CCRF-CEM leukemia
[8] = test system: MOLT-4 leukemia

Measured: growth

CC(C)NC(=O)OCC#CCOC(=O)NC(C)C
inactive: [1] 102% | [2] 79.8% | [3] 99.3% | [4] 108% | [5] 91.7% | [6] 104% | [7] 103% | [8] 101%

Cc1cc(Cl)c2ccc(N(C)C)cc2n1
inactive: [1] 98% | [2] 84.4% | [3] 109% | [4] 97.6% | [5] 93% | [6] 92.6% | [7] 95.9% | [8] 84.7%

Cc1nc2ccc(Nc3nc(NCCN4CCOCC4)nc(Nc4ccc(F)cc4)n3)cc2n1Cc1ccccc1
inactive: [1] 61.8% | [2] 37.3% | [3] 60.6% | [4] 52.2% | [5] 55.6% | [7] 29.5% | [8] 22.7%
active: [6] -13.9%

Cc1ccc(-c2nc3ccccc3c(=O)n2/N=C/c2cccc3ccccc23)cc1
inactive: [1] 82.3% | [2] 48.3% | [3] 101% | [4] 80.7% | [5] 54.4% | [6] 109% | [8] 55.9%

Clc1ccc(Nc2ncnc3c2sc2ncccc23)cc1
inactive: [1] 20.5% | [3] 59.3% | [4] 14.7% | [5] 15.3% | [6] 18.7% | [7] 21.2% | [8] 15%
active: [2] -13.8%

COc1ccccc1NC(=O)OCC12COCN1COC2
inactive: [1] 100% | [2] 94.9% | [3] 108% | [4] 102% | [5] 100% | [6] 80.5% | [7] 102% | [8] 95.9%

Cc1ccc2cc3c(NC(=O)c4cccnc4)nn(C)c3nc2c1
inactive: [1] 101% | [2] 78.6% | [3] 103% | [4] 89% | [5] 85.7% | [6] 91.7% | [7] 72.2% | [8] 94.3%

CCOC(=O)c1ccccc1SC(C[N+](=O)[O-])c1ccccc1 (stereo unspecified)
inactive: [1] 93.4% | [2] 99.4% | [3] 92.9% | [4] 88.7% | [5] 92.5% | [6] 87% | [7] 65.5% | [8] 94.3%

COC(=O)C(C)NC1=C(Cl)C(=O)C(NC(C)C(=O)OC)=C(Cl)C1=O (stereo unspecified)
inactive: [1] 99.5% | [2] 89.8% | [3] 121% | [4] 106% | [5] 103% | [6] 89.3% | [7] 96% | [8] 93.5%

CCCCn1c(C)nc2cc(Nc3nc(Cl)nc4nc[nH]c34)ccc21
inactive: [1] 78.9% | [2] 64.6% | [3] 73.5% | [4] 85.8% | [5] 76.1% | [6] 26% | [7] 78% | [8] 64%

COc1ccc(/C=C2\N=C(c3cccnc3)N(c3ccccc3)NC2=O)cc1
active: [7] -21.1%
inactive: [1] 105% | [2] 82.2% | [3] 101% | [4] 115% | [5] 97.6% | [8] 85.6%

Clc1ccc(Nc2ncnc3c2sc2ncccc23)c(Cl)c1
inactive: [3] 59.6% | [5] 15.1% | [6] 26.7%
active: [2] -11.7% | [4] 9.32%

N#Cc1ccc(NC(=O)Nc2nc3ccc(OC(F)(F)F)cc3s2)cc1
active: [1] -4.65% | [2] -2.76% | [4] -10.6% | [5] -15.5% | [6] -28.1% | [7] 3.09% | [8] -13.9%

CCc1ccc2c(c1)N(CCO)C1=C(C(=O)OC1)C2c1cccc(Br)c1 (stereo unspecified)
inactive: [1] 53.5% | [3] 45.4% | [4] 47.4% | [5] 26.1% | [7] 11.9% | [8] 19.3%
active: [6] 2.81%

COc1ccc(/C=C2\CCCC3=C2N=C2SC(C)=NN2C3c2ccc(OC)c(OC)c2)cc1OC (stereo unspecified)
active: [7] 3.82%
inactive: [1] 26.6% | [3] 25.6% | [4] 20.7% | [5] 26.1% | [6] 52.2%

Nc1c(C(=O)c2ccc(Br)cc2)sc2nc3c(cc12)CCCC3
inactive: [2] 89.7% | [3] 108% | [4] 96.3% | [5] 105% | [6] 70.9% | [7] 89.9% | [8] 96.4%

C=CCn1c(C)nc2cc(Nc3nc(N4CCOCC4)nc4nc[nH]c34)ccc21
inactive: [1] 84.3% | [2] 87.4% | [3] 92.4% | [4] 93.7% | [5] 93.8% | [7] 89.9% | [8] 74.4%

CCOc1ccc([C@@H]2[C@@H](Oc3ccccc3)C(=O)N2c2cc(OC)c(OC)c(OC)c2)cc1
inactive: [1] 31.4% | [2] 35.3% | [3] 48.1% | [4] 25.3%
active: [6] -9.61% | [7] 7.6% | [8] 5.59%

CC(=O)Nc1nonc1-c1nc2ccccc2n1Cc1ccc(C(C)(C)C)cc1
inactive: [1] 82.2% | [3] 95.5% | [4] 82.1% | [5] 69% | [7] 78.4% | [8] 51.7%
active: [6] -4.2%

COc1ccc(C2=Nn3c(nnc3-c3ccc(Cl)cc3N)SC2)cc1
inactive: [1] 99% | [2] 83.4% | [3] 130% | [4] 97% | [5] 92.9% | [7] 73.2% | [8] 101%

O=C(C(Br)C(Br)c1ccccc1)C(Br)C(Br)c1ccccc1 (stereo unspecified)
active: [1] -30.5% | [2] -96.6% | [3] -87.9% | [4] -96% | [7] -43.8% | [8] -43.4%
inactive: [6] 84.6%

CCSc1ccc([C@@H]2[C@@H](N)C(=O)N2c2cc(OC)c(OC)c(OC)c2)cc1
inactive: [1] 49.6% | [2] 49.4% | [3] 58.9% | [4] 50.7% | [7] 11.6% | [8] 13.1%
active: [6] 3.94%

CCCCn1cnc(-c2cc(-c3ccccc3)cc(C(F)(F)F)c2)n1
inactive: [2] 87.9% | [3] 102% | [4] 106% | [5] 91.5% | [6] 70.9% | [7] 97.1% | [8] 88.8%

CC(=O)OC1Oc2cc(C)c(C)cc2-c2oc(=O)c(-c3cc4ccccc4oc3=O)cc21 (stereo unspecified)
inactive: [1] 114% | [2] 96.2% | [3] 156% | [4] 71.9% | [6] 75% | [7] 94%

COc1cc(C2CC(c3cccc(Nc4ccnc5cc(Cl)ccc45)c3)=NN2c2ccc(Cl)cc2)cc(OC)c1OC (stereo unspecified)
active: [5] -1.85%
inactive: [1] 57.1% | [2] 23.6% | [3] 76.7% | [4] 41.5% | [7] 63.1%

COc1cc(/C=C/c2ccc3c(Br)cc(Br)c(O)c3n2)ccc1O
active: [2] 0.12% | [6] -4.9% | [7] -24.5%
inactive: [1] 52.8% | [3] 30.3% | [4] 22%

CC(=O)N1N=C(c2ccc(C)cc2)CC1c1cn(-c2ccccc2)nc1-c1cccc(Nc2ccnc3cc(Cl)ccc23)c1 (stereo unspecified)
inactive: [1] 46.2% | [2] 77.1% | [3] 61.3% | [4] 81.2% | [5] 101% | [6] 82.2% | [8] 23.4%

Nc1nc(N)c2c(n1)NC(c1sc(Cl)nc1Cl)CC(c1ccc3c(c1)OCO3)=N2 (stereo unspecified)
inactive: [1] 35.2% | [2] 30.4% | [3] 50.6% | [4] 45% | [5] 26.5% | [7] 11.1% | [8] 25.3%

O=C1/C(=C\c2cccn2Cc2ccc(F)cc2)c2ccccc2N1c1c(Cl)cccc1Cl
inactive: [2] 51.8% | [3] 81% | [4] 62.9% | [5] 67.5% | [6] 106% | [7] 83% | [8] 74.1%
